Compound activity (PubChem BioAssay)
An excerpt weighted towards active compounds, which were near 3.6% of everything screened.
ERa SRC1 pot = ER-alpha (human) coactivator binding potentiation; TR-FRET ERalpha-LBD/SRC-Cy5 coactivator binding, 2 h; 100 = basal binding, no effect; 1.3% of 86,000 active; coactivator binding (% of control), % at 25.6 µM; P03372; in the data active means activity above about 200%;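 further: binding measured in presence of low estradiol as agonist stimulus; 0% = peptide alone without receptor and 100% = receptor with peptide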
Target sequence (P03372 whole entry, looked up, the tested form may be a part): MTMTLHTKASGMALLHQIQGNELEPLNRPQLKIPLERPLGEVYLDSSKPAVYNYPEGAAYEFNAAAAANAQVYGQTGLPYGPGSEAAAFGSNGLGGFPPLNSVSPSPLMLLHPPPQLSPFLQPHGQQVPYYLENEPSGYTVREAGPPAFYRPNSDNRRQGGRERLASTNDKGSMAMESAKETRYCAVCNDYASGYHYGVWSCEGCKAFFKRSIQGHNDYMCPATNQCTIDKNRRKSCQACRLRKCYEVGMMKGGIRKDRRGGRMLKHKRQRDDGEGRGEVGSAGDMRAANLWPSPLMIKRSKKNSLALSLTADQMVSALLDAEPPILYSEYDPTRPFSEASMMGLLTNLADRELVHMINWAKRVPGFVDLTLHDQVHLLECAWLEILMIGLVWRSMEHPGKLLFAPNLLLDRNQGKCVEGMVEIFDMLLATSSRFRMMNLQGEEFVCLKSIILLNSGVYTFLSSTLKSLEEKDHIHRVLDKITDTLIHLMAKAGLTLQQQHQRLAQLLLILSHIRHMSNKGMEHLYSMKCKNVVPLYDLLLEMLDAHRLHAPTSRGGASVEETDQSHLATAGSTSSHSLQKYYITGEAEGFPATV
IL1B NFkB pot = enhances IL-1B driven NFkB nuclear translocation; activation, % at 2 µM; HUVEC IL-1B NFkB p65 nuclear translocation imaging; 0.3% of 94,000 active;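 active means activation above 40%, about the mean plus 3 SD, also judged a hit on visual image review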;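 further: percent activation is computed from the nuclear over cytoplasmic p65 intensity ratio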
IL1B cytotox = HUVEC cytotoxicity counter-screen, IL-1B stimulated. AID 845. cell count reduction, % at 2 µM. HUVEC cell count loss, Hoechst imaging. 0.41% of 94,000 active;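 active means cell count reduction more than 3 SD above the screen-wide mean, cut at about 70% in these data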;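 further: normalized per plate to untreated control cells as the no-loss baseline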
ERa SRC1 inh = blocks coactivator binding to human estrogen receptor alpha; TR-FRET ER-alpha LBD / SRC-1 peptide, estradiol-bound; inhibition, % at 25.6 µM; 1.7% of 86,000 active; in the data active means inhibition above about 50%;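 further: 0% = receptor plus peptide control and 100% = peptide only without receptor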
ERb coact inh = blocks coactivator binding to human estrogen receptor beta; Q92731; TR-FRET ER-beta LBD / SRC1-Cy5 peptide binding; receptor agonist-loaded with 1 µM estradiol; inhibition, % at 25.6 µM; 1.3% of 86,000 active;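 active means compounds whose percent inhibition of the receptor-coactivator binding signal exceeds about 50% in the single-dose screen, limit read from the data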;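 further: 0% = receptor plus peptide wells without compound and 100% = peptide-only wells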
NFkB transloc inh = blocks IL-1B driven NFkB nuclear translocation in HUVEC cells; HUVEC IL-1B NFkB p65 nuclear translocation imaging; inhibition, % at 2 µM; AID 796; 0.43% of 94,000 active;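 active means inhibition above about 30% together with a positive call from visual inspection of the well image, limit read from the data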;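 further: nuclear over cytoplasmic p65 intensity ratio measured by imaging; 0% = IL-1B stimulated DMSO wells and 100% = unstimulated DMSO wells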
An asterisk follows results filed as active; · = no result given; [ ] = dose if it differs, or a comment.

SMILES	ERa SRC1 pot	IL1B NFkB pot	IL1B cytotox	ERa SRC1 inh	ERb coact inh	NFkB transloc inh
CCc1ccc(Cn2nnc(C(=O)NCc3ccccc3OC)c2N)cc1	206*	2	6	9	6	-2
C#CCOc1nc(OCC#C)nc(OCC#C)n1	116	-1	5	-4	-4	1
Cc1ccc(C(=O)ONc2ccc(N=NC(=O)c3ccccc3O)cc2)cc1	131	21	1	72*	52*	-21
CC12CC3CC(C)(C1)CC(C(=O)NC(=S)N1CCOCC1)(C3)C2	·	-1	2	·	·	1
COc1ccc(NC(=O)/C(Cl)=C(/Cl)S(=O)Cc2ccccc2)cn1 (stereo unspecified)	86	-84	14	-11	10	65*
C=CCn1c(SCC(=O)Nc2nnc(CC)s2)nnc1-c1cccnc1	117	3	-4	-3	-4	-3
c1ccc(C2(CNc3ccccn3)CCCC2)cc1	104	3	-14	-1	4	-3
CCS(=O)(=O)c1ccc(O)c(N2C(=O)C3C4C=CC(C4)C3C2=O)c1 (stereo unspecified)	87	30	-11	0	-2	-30
O=C(Nc1ccc(Nc2ccccc2)cc1)c1ccc(Br)o1	83	15	10	-2	8	-15
COCCOC(=O)C1=C(C)NC(=O)N(C(C)=O)C1c1ccc(Cl)cc1 (stereo unspecified)	107	2	-24	10	10	-2
C=CCn1c(Cc2cccs2)nnc1SCC(=O)Nc1ccc(C(=O)OCC)cc1	112	-7	4	-2	-1	7
Cc1oc2cc3c(C(=O)OCCN(C)C)c(C)oc3cc2c1C(=O)OCCN(C)C	108	·	·	-5	6	·
CCSc1nnc(-c2sc3nnc(-c4ccccc4)c(-c4ccccc4)c3c2N)o1	·	10	1	·	·	-10
COc1ccc(C(=O)NCC(=O)OCC(=O)N2CC(C)CC(C)C2)cc1 (stereo unspecified)	115	16	-103	-1	-20	-16
Cc1nc2sccn2c1-c1nc(C2CC2)c(C(=O)c2ccc3c(c2)NC(=O)CO3)s1	67	·	·	61*	53*[fluorescence artefact?]	·
O=C(NC1CCCC1)c1cnn2c(C(F)(F)F)cc(-c3ccc4c(c3)OCO4)nc12	137	-11	-1	60*[fluorescence artefact?]	-32	11
CN(C)c1ccc(/C=N/NC(=O)c2ccc(Cl)cc2)cc1	·	-50	-30	·	·	50*
CCCn1c(SCC(=O)NCc2ccco2)nc2c1c(=O)n(C)c(=O)n2C	118	-8	81*	5	-6	8
COCCNC(=O)C(c1ccc(C)o1)N(Cc1ccco1)C(=O)c1snc(C(N)=O)c1N (stereo unspecified)	96	-7	12	-15	6	7
O=c1c2cc(N3CCOCC3)ccc2[nH]c(=S)n1CCCN1CCCCCC1	49	·	·	75*[fluorescence artefact?]	50	·
CCN1CCc2nc(NC(=O)c3ccc4c(c3)OCCO4)sc2C1	94	-11	21	51*[fluorescence artefact?]	27	11
CN(c1ccc(C(=O)NCc2ccc3c(c2)OCO3)cc1)S(C)(=O)=O	101	24	-46	-2	81*[fluorescence artefact?]	-24
Cc1ccc(-n2nnnc2SCC(=O)Nc2ccc3c(c2)OCCO3)cc1C	124	0	-13	20	3	0
CC(C)CC(=O)Nc1ccc(C(=O)COc2ccc(-c3nnco3)cc2)cc1	49	-14	8	70*	31	14
Cc1ccc(-n2c(SCC(=O)N3CCCC3)nc3c(c2=O)SCC3)cc1	107	·	·	3	-8	·
SMILES	ERa SRC1 pot	IL1B NFkB pot	IL1B cytotox	ERa SRC1 inh	ERb coact inh	NFkB transloc inh
O=C(O)c1ccc2c(c1)[C@@H]1C=CC[C@@H]1[C@H](c1ccccn1)N2	21	3	15	68*	86*	-3
O=C(CCCN1C(=O)c2ccccc2C1=O)Nc1c(C(=O)C2CC2)oc2ccccc12	111	-9	15	2	-2	9
C=CCn1c(=O)c(C(=O)Nc2nnc(C)s2)c(O)c2ccccc21	98	·	·	1	1	·
O=Cc1cn(-c2ccccc2)nc1-c1cc2cc(O)ccc2oc1=O	·	-18	5	·	·	18
Cc1cccc(NC(=O)c2sc3nc(-c4ccc(F)cc4)cn3c2C)n1	839*[fluorescence artefact?]	5	-24	-10	-15	-6
O=C(OCn1nnc2ccccc2c1=O)c1cn(-c2ccccc2)nc1-c1cccnc1	121	98*	-7	68*	43	-98
CC(C)CC(=O)NC1(C(F)(F)F)C(=O)N(Cc2ccccc2)C2=C1C(=O)CC(C)(C)C2 (stereo unspecified)	97	-33	-38	0	-9	33*
